# Bcl-xL primary: Bcl-xL (human) inhibition. GST-Bcl-xL / FITC-Bim BH3 peptide fluorescence polarization. inhibition, % at 10.9 µM. hit rate 0.7% among 320,000;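 active means inhibition above the mean of all tested compounds plus 3 SD, cutoff set per campaign, cut at about 30% in these data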;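 further: inhibitors lower millipolarization by displacing the labeled peptide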
# Target sequence (Q07817 whole entry, looked up): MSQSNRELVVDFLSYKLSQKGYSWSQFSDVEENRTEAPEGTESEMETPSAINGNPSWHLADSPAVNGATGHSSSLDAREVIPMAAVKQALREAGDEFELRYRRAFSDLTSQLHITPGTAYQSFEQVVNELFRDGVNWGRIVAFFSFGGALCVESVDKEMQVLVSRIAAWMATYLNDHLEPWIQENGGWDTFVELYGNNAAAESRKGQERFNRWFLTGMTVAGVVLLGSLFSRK
# Mcl1-Bid inh: disrupts binding of human Mcl-1 to Bid peptide; Q07820; TR-FRET Mcl-1/Bid-Dy647 peptide binding, 1536-well; inhibition, % at 21.7 µM; hit rate 0.97% among 220,000; AID 1021;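 active means compounds that cut the binding signal by more than half at the single screening dose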;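 further: His-tagged Mcl-1 with europium anti-His antibody binding Bid BH3 peptide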
# Target sequence (Q07820 whole entry, looked up): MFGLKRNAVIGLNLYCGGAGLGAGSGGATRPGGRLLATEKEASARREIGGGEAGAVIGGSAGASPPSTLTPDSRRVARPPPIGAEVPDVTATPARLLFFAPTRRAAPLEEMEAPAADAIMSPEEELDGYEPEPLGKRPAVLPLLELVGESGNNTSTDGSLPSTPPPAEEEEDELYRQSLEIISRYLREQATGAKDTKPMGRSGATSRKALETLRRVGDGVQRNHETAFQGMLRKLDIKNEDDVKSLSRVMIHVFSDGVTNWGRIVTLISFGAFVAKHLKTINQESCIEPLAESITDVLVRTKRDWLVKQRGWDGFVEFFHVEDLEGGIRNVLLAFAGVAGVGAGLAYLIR
# Mcl-1 Bim block: disrupts Bim peptide binding to human Mcl-1; Q07820; Bead-based flow cytometry, Bim peptide-Mcl-1 binding; inhibition, % at 10 µM; hit rate 0.1% among 190,000; AID 1009; in the data active means inhibition above about 40%
# MCL1 BIM primary: disrupts human MCL1 binding to BIM-BH3 peptide | inhibition, % at 10.9 µM | hit rate 0.68% among 320,000 | GST-MCL1 / FITC-Bim-BH3 fluorescence polarization | Q07820;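 active means inhibition above the mean inhibition of all tested compounds plus 3 SD, set per campaign, cut at about 40% in these data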;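 further: higher means more loss of mP so more displacement of Bim peptide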
# GLD-1 RNA inh: GLD-1-TGE RNA interaction inhibition (C. elegans); Q17339; purified GLD-1 + fluorescein TGE RNA, fluorescence polarization; inhibition, % at 5.96 µM; hit rate 0.44% among 320,000;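 active means percent inhibition above a per-plate cutoff, the plate mean of test compounds plus 3 SD, cut at about 30% in these data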
# Mcl1-Noxa inh: Mcl-1/Noxa interaction inhibition | AID 1022 | hit rate 1.5% among 220,000 | TR-FRET Mcl-1/Noxa peptide binding, 2 h | Q07820 | inhibition, % at 21.7 µM;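 active means compounds that cut the protein-peptide binding signal by more than 50% relative to plate controls in a single-dose test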;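 further: His-tagged Mcl-1 with rhodamine Noxa BH3 peptide and terbium anti-His antibody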
# Numbers stand for hits; . = inactive; / = not tested or not shown. This is a sample that favours compounds with a hit; in the whole collection about 2.3% have one here.
SMILES,Bcl-xL primary,Mcl1-Bid inh,Mcl-1 Bim block,MCL1 BIM primary,GLD-1 RNA inh,Mcl1-Noxa inh
CN(Cc1ccc(C(C)(C)C)cc1)C(=O)C1CSC2(C)CCC(=O)N12 (centres undefined),.,/,/,.,.,/
S=c1nc(-c2cc(Cl)ccc2Cl)[nH][nH]1,.,57.8,.,.,.,.
CCn1c(CSc2nnc(-c3ccncc3)n2CCOC)nc2cc(C(=O)O)ccc21,.,.,.,.,.,.
CC1CCCN(CCCNC(=O)C2CCCN(c3ncnc4c3nc3n4CCCCC3)C2)C1 (centres undefined),.,/,/,.,.,/
Oc1ccccc1Nc1nc(NCc2ccco2)c2ccccc2n1,.,.,/,.,.,60
COc1ccc2nc(C)cc(SCC(=O)N/N=C/c3ccc(O)c(O)c3)c2c1,.,.,.,.,.,54.2
CCN(C(=O)CN1C(=O)CN(C)C1=O)c1cccc2ccccc12,/,/,/,/,.,/
CCCOC(=O)c1sc2nc3c(cc2c1N)C(=O)CCC3,.,.,.,.,.,.
Cc1cccc(NC(=O)CSc2cc(C)c(C#N)c3nc4ccccc4n23)c1,.,.,/,.,.,.
Nc1nc2nc(SCC(=O)N3CCCc4ccccc43)[nH]c2c(=O)[nH]1,.,.,.,.,.,58.6
CC1CCN(C(=O)CCC(=O)Nc2nnc(C3CCCCC3)s2)CC1,.,/,/,.,.,/
CCn1cc(C(=O)NC2CCCCCC2)c(=O)c2ccc(C)nc21,.,/,/,.,.,/
CCOC(=O)c1cc2c(=O)n3cccc(C)c3nc2n(Cc2ccco2)c1=NC(=O)c1cccnc1,/,.,.,/,/,68.8
Cc1ccc(Nc2nc(-c3ccccc3)c(CC(=O)O)s2)cc1,.,.,.,.,.,.
COc1ccc(C(=O)NC(=S)Nc2ccc(S(=O)(=O)Nc3cc(OC)ncn3)cc2)cc1,.,/,/,.,.,/
COc1ccccc1CNC(=O)CN1C(=O)c2ccc([N+](=O)[O-])cc2C1=O,.,/,/,.,.,/
CCOc1ccc(NC(=O)C(=O)NCCN2CCN(C(=O)c3ccc(C)cc3)CC2)cc1,.,/,/,.,.,/
CCCCCCCC/C=C\CCCCCCCC(=O)O,.,.,/,.,.,63
c1coc(-c2ccnc3nc(-n4cccc4)nn23)c1,.,.,.,.,.,62
CCc1nnc(NC(=O)c2ccc3ncsc3c2)s1,.,56.1,/,.,.,.
CC1=C(C#N)c2nc(N)c(C#N)c(C)c2/C1=C\c1ccc(-c2ccccc2C(=O)O)o1,/,.,.,/,/,81.7
CCN(Cc1nc2ccccc2c(=O)[nH]1)Cc1nc2ccsc2c(=O)[nH]1,.,.,.,.,.,.
NC1CCN(c2c(F)cc3c(=O)c(C(=O)O)cn(C4CC4)c3c2Cl)C1 (centres undefined),.,63,/,.,.,.
O=C(NCCN1C(=O)S/C(=C\c2ccc(Cl)c(Cl)c2)C1=O)c1ccc2c(c1)C(=O)N(Cc1ccncc1)C2=O,.,51,.,.,.,71
CC(=O)Nc1ccc(OCC(=O)Nc2ccc(Cl)c(S(=O)(=O)N3CCOCC3)c2)cc1,/,/,/,/,.,/
SMILES,Bcl-xL primary,Mcl1-Bid inh,Mcl-1 Bim block,MCL1 BIM primary,GLD-1 RNA inh,Mcl1-Noxa inh
CC1(C)Oc2ccc3ccc(=O)oc3c2C[C@H]1O,.,83,/,.,.,.
CN(C)c1ccc(NC(=O)CSc2nnc(-c3ccco3)c(-c3ccco3)n2)cc1,.,/,/,.,.,/
Cc1ccc(-n2c(SCC(=O)N/N=C/c3c(C)nn(-c4ccccc4)c3C)nc3ccccc3c2=O)cc1,.,53.1,.,.,.,.
Cc1ccc(S(=O)(=O)N2CCCC2CNC(=O)C(=O)NC2CC2)cc1 (centres undefined),.,/,/,.,.,/
COc1cccc(CNC(=O)CCCCCn2c(=S)[nH]c3ccc(N4CCOCC4)cc3c2=O)c1,.,.,.,.,.,.
C[C@H](CO)N1C[C@H](C)[C@@H](CN(C)Cc2ccc(C(=O)O)cc2)Oc2c(NS(=O)(=O)c3cn(C)cn3)cccc2C1=O,/,/,/,/,.,/
Cc1cc(C)c(S(=O)(=O)NCc2cn3c(C)csc3n2)cc1C,.,.,.,.,.,76.2
CC(C(=O)Nc1ccc([N+](=O)[O-])cc1)N1CCN(C/C=C/c2ccccc2)CC1 (centres undefined),.,.,41,.,.,.
COc1ccccc1CNC(=O)CCNS(=O)(=O)/C=C/c1ccc(C)cc1,/,/,/,/,.,/
COc1ccc2nc3cccc(OC)c3nc2c1,45.9,.,.,.,.,.
CC1=C(C#N)C(=O)NC(=O)/C1=C\c1ccc(-c2ccc(C)cc2[N+](=O)[O-])o1,/,75,.,/,/,95
CCOC(CCNC(=O)c1cn(CCOC)c(=O)c2c1c1ccccc1n2C)OCC,.,/,/,.,.,/
C=CCn1cc(C(=O)NCc2ccco2)c(=O)c2cc(S(=O)(=O)N3CCCCCC3)ccc21,.,91,.,.,.,.
COc1ccc(NC(=O)c2cc3sccc3n2Cc2ccc(F)cc2)cc1OC,.,58,.,.,.,.
N#Cc1nc(COc2ccc(Br)cc2)oc1N1CCN(Cc2ccccc2)CC1,/,.,.,/,/,.
COc1ccc(CCNC(=O)c2ccc(=O)[nH]n2)cc1OC,.,100,.,.,.,.
COCC(C)NC(=O)CSc1nc2cc(S(=O)(=O)N3CCCCC3)ccc2o1 (centres undefined),.,/,/,.,.,/
COc1ccccc1CN1C(=NC(=O)CCC2CCCC2)SC2CS(=O)(=O)CC21 (centres undefined),.,/,/,.,.,/
O=C(N/N=C/c1cc(Br)ccc1O)c1ccncc1,.,.,/,.,.,.
CCN1CCN(c2ccc(S(=O)(=O)N3CCOCC3)cc2NC(=O)c2ccc(Cl)s2)CC1,.,/,/,.,.,/
CCn1c(SCC(=O)NC(=O)NCc2ccco2)nc2sc(C)c(C)c2c1=O,.,.,.,.,.,55
CC1CCN(C(=O)CSc2nnc(CNC(=O)c3ccc(S(=O)(=O)N(C)C)cc3)o2)CC1,.,/,/,.,.,/
O=[N+]([O-])c1ccc(CN2CCN(c3ccccc3)CC2)o1,.,/,/,.,.,/
COc1cc(NC(=O)c2cc3ccccc3cc2O)c(OC)cc1Cl,.,.,/,.,.,60.6
COc1cc(CNc2ccc3[nH]c(=O)[nH]c3c2)cc(Cl)c1OCC(=O)NC(C)(C)C,.,.,.,.,.,58.6
SMILES,Bcl-xL primary,Mcl1-Bid inh,Mcl-1 Bim block,MCL1 BIM primary,GLD-1 RNA inh,Mcl1-Noxa inh
CCC(CC)=N/N=C/c1c(O)n(CC)c2cc(C3=NNC(=O)CC3)ccc12,.,65.7,.,.,.,.
Cc1ccc(C(=O)N2CCn3c(C)ccc3C2C)cc1 (centres undefined),43.1,.,.,42.4,.,.
Nc1nonc1-c1nc2ccccc2n1CC(=O)N/N=C/c1ccc(-c2ccccc2C(=O)O)o1,.,.,.,.,.,.
Cc1sc2nc(CN3CCN(c4ccc(O)cc4)CC3)[nH]c(=O)c2c1C,.,.,/,.,.,67
COc1cc2[nH]c(=S)n(C3CC3)c(=O)c2cc1OC,.,.,.,.,.,.
CC(=O)N=c1c(C#N)cc2c(=O)n3cccc(C)c3nc2n1CCCOC(C)C,.,.,/,.,.,.
COc1ccc(OCCOC(=O)Nc2ccccc2)cc1,.,.,.,.,.,.
Cc1ccc(-c2nnn(CCC(=O)N3CCCCC3C)n2)cc1 (centres undefined),.,.,.,.,.,.
O=C(COC(=O)c1ccc2c(c1)C(=O)N(Cc1ccncc1)C2=O)Nc1ccccc1[N+](=O)[O-],.,.,.,.,.,83
